Results: PubChem BioAssay (EPA / NIEHS)
Inconclusive results are not listed. Calls of active or inactive are those of the source. The calls were made as follows, unless noted: active = hit-call score of the fitted dose curve at least 0.9, where 1 is the maximum; inconclusive = response in the unintended direction; inactive = score below 0.9.

Tests used:
[1] = Tanguay_ZF_120hpf_PIG_legacy: (Legacy) Oregon State University Tanguay Lab 120 Hour Post-fertilization zebrafish Assay for Pigmentation Malformation (AID 2283650)
Summary of the method: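 Pigment malformation recorded as a binary call at 120 hpf in zebrafish (Tropical 5D) exposed singly from 6 hpf after pronase dechorionation. Static, sealed, 28C exposure, 0.64% DMSO; mortality excludes scoring; positive-direction fit against DMSO.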

[2] = read-out: kallikrein-3 (KLK3), KLK3 (gene 354); test: LTEA_HepaRG_KLK3: Life Technologies and Expression Analysis (LTEA) Assay for kallikrein-3 (KLK3) using HepaRG (AID 2283652; active = hit-call score of the fitted dose curve at least 0.9, where 1 is the maximum; inactive = score below 0.9); settings: mRNA level, 48 h; actives raise or lower the signal
Summary of the method: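 KLK3 transcript levels were measured by TaqMan qRT-PCR with normalisation to three housekeeping genes. HepaRG cultures received chemicals for 48 h at up to 100 uM (half-log, 8 points, 0.5% DMSO vehicle), fitted in both directions against DMSO.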

[3] = read-out: solute carrier (SLC22A6), SLC22A6 (gene 9356); test: LTEA_HepaRG_SLC22A6: Life Technologies and Expression Analysis (LTEA) Assay for solute carrier (SLC22A6) using HepaRG (AID 2283653; active = hit-call score of the fitted dose curve at least 0.9, where 1 is the maximum; inactive = score below 0.9); settings: mRNA level, 48 h; actives raise or lower the signal
Summary of the method: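 Gene-expression endpoint in HepaRG hepatic cells: duplicate 8-point concentration-response, highest 100 uM, 48 h treatment in serum-free medium with 0.5% DMSO. SLC22A6 expression measured by qRT-PCR, normalised to ACTB/GAPDH/POLR2A.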

[4] = Tanguay_ZF_120hpf_SWIM_legacy: (Legacy) Oregon State University Tanguay Lab 120 Hour Post-fertilization zebrafish Assay for Swim Bladder Malformation (AID 2283654);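 also: swim bladder malformation in each larva scored yes or no under brightfield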
Summary of the method: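 Scoring is binary for swim bladder defects at 120 hpf, by brightfield inspection of zebrafish larvae. Embryos were exposed singly from 6 hpf after pronase dechorionation, at 28C with 0.64% DMSO; mortality excluded scoring.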

[5] = Tanguay_ZF_120hpf_TRUN_legacy: (Legacy) Oregon State University Tanguay Lab 120 Hour Post-fertilization zebrafish Assay for Truncated Body (AID 2283655)
Summary of the method: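 Single dechorionated zebrafish embryos received test chemical from 6 hpf in 0.64% DMSO, kept at 28C. At 120 hpf, brightfield inspection noted any truncated body.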

[6] = Tanguay_ZF_120hpf_NC_legacy: (Legacy) Oregon State University Tanguay Lab 120 Hour Post-fertilization zebrafish Assay for Notochord and Tail Malformation (AID 2283656)
Summary of the method: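 Binary notochord-distortion calls, made by brightfield inspection, form the read-out; activity is fitted in the positive direction against DMSO. Exposure ran statically from 6 to 120 hpf at 28C with 0.64% DMSO.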

[7] = read-out: ABC Transporter (ABCB1), ABCB1 (gene 5243); test: CLD_ABCB1_6hr: CellzDirect (CLD) Gene Expression Assay for ABC Transporter (ABCB1) at 6 hours (AID 2283659);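 also: hits raise ABCB1 transcript above the DMSO vehicle baseline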
Summary of the method: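 ABCB1 transcript measured by quantitative nuclease protection assay, chemiluminescent read-out, 6 h after dosing human hepatocyte cultures (0.2% DMSO vehicle, daily redosing). Activity fitted as increase over DMSO baseline; cytotoxicity flagged by phase-contrast morphology.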

[8] = Tanguay_ZF_120hpf_CIRC_legacy: (Legacy) Oregon State University Tanguay Lab 120 Hour Post-fertilization zebrafish Assay for Circulatory Malformation (AID 2283651)
Summary of the method: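 Binary circulatory-malformation call at 120 hpf via brightfield imaging, relative to DMSO controls. Embryos (5D strain, chorion removed) received static, light-shielded exposure at 28C.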

[9] = read-out: xenobiotic metabolism (CYP1A1), CYP1A1 (gene 1543); test: CLD_CYP1A1_6hr: CellzDirect (CLD) Gene Expression Assay for xenobiotic metabolism (CYP1A1) at 6 hours (AID 2283661);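 as to AC50: potency for transcript induction above DMSO vehicle baseline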
Summary of the method: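 Read-out 6 h post-dose: qNPA chemiluminescent quantitation of transcript induction against 0.2% DMSO. Cells were cultured primary human hepatocytes from two separate donor preparations; phase-contrast morphology annotated apparent cytotoxicity.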

[10] = read-out: Broad substrate specificity ATP-binding cassette transporter ABCG2 (Homo sapiens) (UniProt Q9UNQ0); test: CLD_ABCG2_6hr: CellzDirect (CLD) Gene Expression Assay for ABC Transporter (ABCG2) at 6 hours (AID 2283660)
Summary of the method: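 ABCG2 mRNA induction measured by qNPA chemiluminescence in human primary hepatocyte cultures, 6 h post-dose. Chemicals tested at several concentrations against a 0.2% DMSO vehicle; positive-direction fit relative to DMSO.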

Measured: AC50

Sequence of Broad substrate specificity ATP-binding cassette transporter ABCG2 (Homo sapiens) (Q9UNQ0 whole entry, looked up): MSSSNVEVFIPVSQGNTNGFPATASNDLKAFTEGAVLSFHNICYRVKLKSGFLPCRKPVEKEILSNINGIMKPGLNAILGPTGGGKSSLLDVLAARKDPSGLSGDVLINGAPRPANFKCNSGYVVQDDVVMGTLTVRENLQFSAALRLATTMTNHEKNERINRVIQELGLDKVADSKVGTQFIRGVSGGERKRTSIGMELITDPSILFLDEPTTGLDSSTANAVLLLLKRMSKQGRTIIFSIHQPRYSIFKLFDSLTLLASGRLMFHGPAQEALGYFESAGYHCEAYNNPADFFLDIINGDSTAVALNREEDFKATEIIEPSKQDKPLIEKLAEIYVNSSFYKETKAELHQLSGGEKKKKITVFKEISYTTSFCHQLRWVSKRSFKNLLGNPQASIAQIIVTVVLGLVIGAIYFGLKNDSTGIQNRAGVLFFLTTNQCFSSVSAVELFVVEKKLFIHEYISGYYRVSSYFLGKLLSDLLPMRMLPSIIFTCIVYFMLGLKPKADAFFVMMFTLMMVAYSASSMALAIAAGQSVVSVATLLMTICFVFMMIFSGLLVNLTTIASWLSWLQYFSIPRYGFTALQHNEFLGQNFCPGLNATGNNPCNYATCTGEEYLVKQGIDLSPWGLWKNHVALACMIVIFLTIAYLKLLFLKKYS

CC1(C(=O)Nc2ccc(O)c(Cl)c2Cl)CCCCC1
inactive: [1] | [2] | [3] | [4] | [5] | [6] | [7]

CCOP(=O)(SC(C)CC)N1CCSC1=O (configuration not stated)
inactive: [1] | [8] | [4] | [5] | [6] | [7] | [9]

CNC(=O)ON=C(SC)C(=O)N(C)C
inactive: [1] | [4] | [5] | [6] | [7] | [10]

COc1ccc(C(=CC(=O)N2CCOCC2)c2ccc(Cl)cc2)cc1OC
active: [4] 63.3 µM | [5] 51.4 µM
inactive: [1] | [8] | [7]

CCOC(=O)CC(SP(=O)(OC)OC)C(=O)OCC (configuration not stated)
inactive: [1] | [8] | [3] | [4] | [5] | [6] | [7] | [9]

CCc1cccc(C)c1N(C(=O)CCl)C(C)COC (configuration not stated)
inactive: [1] | [8] | [4] | [5] | [6] | [7] | [10]

CCOP(=S)(OCC)Oc1cc(C)nc(C(C)C)n1
inactive: [1] | [8] | [5] | [6] | [7]
active: [9] 0.682 µM

CC(C)N(C(=O)SCC(Cl)=C(Cl)Cl)C(C)C
inactive: [1] | [4] | [5] | [6] | [7] | [10] | [9]

CCOP(=S)(OCC)Oc1ccc2c(C)c(Cl)c(=O)oc2c1
inactive: [1] | [2] | [3] | [4] | [5] | [6] | [7] | [9]

CC(C)[C@H](C(=O)O[C@H](C#N)c1cccc(Oc2ccccc2)c1)c1ccc(Cl)cc1
active: [4] 4.25 µM
inactive: [1] | [8] | [5] | [6] | [7] | [9]

CCc1cccc(CC)c1N(COC)C(=O)CCl
inactive: [1] | [3] | [4] | [5] | [6]

CSc1nc(NC(C)C)nc(NC(C)C)n1
active: [9] 3.97 µM
inactive: [1] | [3] | [4] | [6] | [7]

C[N+]1(C)CCCCC1
inactive: [1] | [8] | [4] | [5] | [6] | [7] | [9]

CSC1=N[C@@](C)(c2ccccc2)C(=O)N1Nc1ccccc1
active: [9] 0.00477 µM
inactive: [1] | [8] | [4] | [5] | [6] | [7]

COP(=O)(OC)SCn1c(=O)oc2cc(Cl)cnc21
inactive: [1] | [4] | [5] | [6]

CCCCOC(=O)c1ccccc1C(=O)O
inactive: [1] | [8] | [4] | [5] | [7] | [9]

O=c1ccc(=O)[nH][nH]1
inactive: [1] | [4] | [5] | [7]
active: [6] 41.6 µM

CCOP(=S)(Oc1cnc(C(C)(C)C)nc1)OC(C)C (configuration not stated)
inactive: [1] | [2] | [3] | [4] | [5] | [6] | [7] | [10]
active: [9] 2.24 µM

CCc1cnc(C2=NC(C)(C(C)C)C(=O)N2)c(C(=O)O)c1 (configuration not stated)
inactive: [1] | [8] | [5] | [6] | [7] | [9]

O=[N+]([O-])c1cc(C(F)(F)F)c(Cl)c([N+](=O)[O-])c1Nc1ncc(C(F)(F)F)cc1Cl
inactive: [1] | [4] | [5]

S=C1NCCN1
inactive: [1] | [4] | [5] | [6] | [7]

CNC(=O)Oc1cccc2c1OC(C)(C)O2
inactive: [1] | [2] | [3] | [4] | [5] | [6] | [7]
active: [9] 2.94 µM

Nc1c(Cl)cc([N+](=O)[O-])cc1Cl
active: [1] 10.8 µM | [5] 34.7 µM | [9] 34.5 µM
inactive: [8] | [4] | [6] | [10]

CN(C)NC(=O)CCC(=O)O
inactive: [1] | [4] | [5] | [6] | [7]

CCNc1nc(Cl)nc(NC(C)(C)C#N)n1
inactive: [1] | [4] | [5] | [6] | [7]

CC(=NC#N)N(C)Cc1ccc(Cl)nc1
inactive: [1] | [4] | [5] | [6]

Cc1ccn2nc(S(=O)(=O)Nc3c(F)cccc3F)nc2n1
inactive: [1] | [4] | [5] | [6] | [7] | [10] | [9]

Nc1nc(N)nc(NC2CC2)n1
inactive: [1] | [8] | [4] | [5] | [7] | [9]

COc1cc(OC)nc(Sc2cccc(Cl)c2C(=O)O)n1
inactive: [1] | [4] | [5] | [6] | [7] | [10]

CC(C1CC1)C(O)(Cn1cncn1)c1ccc(Cl)cc1 (configuration not stated)
active: [4] 32.6 µM | [9] 0.0103 µM
inactive: [1] | [5] | [6] | [7] | [10]

C#CCC1=C(C)C(OC(=O)C2C(C=C(C)C)C2(C)C)CC1=O (configuration not stated)
inactive: [1] | [8] | [4] | [7] | [9]

CN1COCN(Cc2cnc(Cl)s2)C1=N[N+](=O)[O-]
inactive: [1] | [8] | [4] | [5] | [6] | [7] | [10]

C=C(C)[C@H]1Cc2c(ccc3c2O[C@@H]2COc4cc(OC)c(OC)cc4[C@@H]2C3=O)O1
inactive: [1] | [4] | [5] | [6]
